From paper PMC8384837, “Expanding the binding specificity for RNA recognition by a PUF domain”
Substitutions are numbered along the chain they refer to.

Experiments:
Assay in all cases: yeast three-hybrid, YBZ-1, SC-Leu-His + 0.5 mM 3-AT, 4 days
Conditions in all cases: tags: N-Gal4 AD-HA kept; label: inside an RPR1-promoter hybrid RNA with tandem MS2 sites; ssRNA
PUM1 PUF domain R5-GRG = PUM1 PUF domain R5-GRG (Homo sapiens, UniProt Q14671 828-1176, C1007G;Q1011G)
How it was run: (§1)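 Sequencing with Illumina followed PCR amplification of the repeat regions from transformants grown four days on SC-Leu (input) or SC-Leu-His + 0.5 mM 3-AT (selection). The transformants were strain YBZ-1 with a LexA–MS2 coat fusion and a HIS3 reporter, carrying Pumilio-1 PUF domain libraries and matching RNA elements. The interaction score is the log change in variant frequency from input to selection, computed in log2 with a pseudocount of 1 for absent variants.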

PUM1 PUF domain R3-GRT = PUM1 PUF domain R3-GRT (Homo sapiens, UniProt Q14671 828-1176, C935G;Q939T)
How it was run: as §1

PUM1 PUF domain R3-WWV = PUM1 PUF domain R3-WWV (Homo sapiens, UniProt Q14671 828-1176, C935W;R936W;Q939V)
How it was run: as §1

PUM1 PUF domain R3-YWG = PUM1 PUF domain R3-YWG (Homo sapiens, UniProt Q14671 828-1176, C935Y;R936W;Q939G)
How it was run: as §1

PUM1 PUF domain R1-KGM = PUM1 PUF domain R1-KGM (Homo sapiens, UniProt Q14671 828-1176, S863K;R864G;Q867M)
How it was run: as §1

PUM1 PUF domain R1-YPR = PUM1 PUF domain R1-YPR (Homo sapiens, UniProt Q14671 828-1176, S863Y;R864P;Q867R)
How it was run: as §1

PUM1 PUF domain R4-DWR = PUM1 PUF domain R4-DWR (Homo sapiens, UniProt Q14671 828-1176, N971D;H972W;Q975R)
How it was run: as §1

PUM1 PUF domain R7-LSS = PUM1 PUF domain R7-LSS (Homo sapiens, UniProt Q14671 828-1176, S1079L;N1080S;E1083S)
How it was run: as §1

PUM1 PUF domain R7-RCG = PUM1 PUF domain R7-RCG (Homo sapiens, UniProt Q14671 828-1176, S1079R;N1080C;E1083G)
How it was run: as §1

PUM1 PUF domain R3-IRT = PUM1 PUF domain R3-IRT (Homo sapiens, UniProt Q14671 828-1176, C935I;Q939T)
How it was run: as §1

PUM1 PUF domain R6-IYL = molecular target: T1, PUM1 PUF domain R6-IYL (Homo sapiens, UniProt Q14671 828-1176, N1043I;Q1047L)
T1 sequence: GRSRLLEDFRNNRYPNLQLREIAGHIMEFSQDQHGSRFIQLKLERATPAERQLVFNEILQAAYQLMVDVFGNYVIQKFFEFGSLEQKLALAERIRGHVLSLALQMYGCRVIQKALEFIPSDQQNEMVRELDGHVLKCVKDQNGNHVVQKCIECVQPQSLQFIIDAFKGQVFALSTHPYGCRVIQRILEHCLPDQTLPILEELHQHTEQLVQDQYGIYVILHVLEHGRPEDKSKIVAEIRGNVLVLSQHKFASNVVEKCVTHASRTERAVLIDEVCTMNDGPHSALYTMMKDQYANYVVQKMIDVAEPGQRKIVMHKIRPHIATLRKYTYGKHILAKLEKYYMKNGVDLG
How it was run: as §1

PUM1 PUF domain R6-SYA = molecular target: T2, PUM1 PUF domain R6-SYA (Homo sapiens, UniProt Q14671 828-1176, N1043S;Q1047A)
T2 sequence: T1 sequence with I216S, L220A
How it was run: as §1

PUM1 PUF domain R8-SWS = PUM1 PUF domain R8-SWS (Homo sapiens, UniProt Q14671 828-1176, N1122S;Y1123W;Q1126S)
How it was run: as §1

PUM1 PUF domain R3-VRT = PUM1 PUF domain R3-VRT (Homo sapiens, UniProt Q14671 828-1176, C935V;Q939T)
How it was run: as §1

PUM1 PUF domain R7-KYN = PUM1 PUF domain R7-KYN (Homo sapiens, UniProt Q14671 828-1176, S1079K;N1080Y;E1083N)
How it was run: as §1

PUM1 PUF domain R2-KRG = PUM1 PUF domain R2-KRG (Homo sapiens, UniProt Q14671 828-1176, N899K;Y900R;Q903G)
How it was run: as §1

PUM1 PUF domain R5-LHP = PUM1 PUF domain R5-LHP (Homo sapiens, UniProt Q14671 828-1176, C1007L;R1008H;Q1011P)
How it was run: as §1

PUM1 PUF domain R5-DGA = PUM1 PUF domain R5-DGA (Homo sapiens, UniProt Q14671 828-1176, C1007D;R1008G;Q1011A)
How it was run: as §1

PUM1 PUF domain R3-FCE = PUM1 PUF domain R3-FCE (Homo sapiens, UniProt Q14671 828-1176, C935F;R936C;Q939E)
How it was run: as §1

PUM1 PUF domain R3-LFM = PUM1 PUF domain R3-LFM (Homo sapiens, UniProt Q14671 828-1176, C935L;R936F;Q939M)
How it was run: as §1

With “GGCUAGAACUAGUGGAUCCCCCGGCGCCCGGCGGCUCGAGCCCGGGUAAGUGUGAAUAGUCUGCAUGCCGCCGGGCGCCAUGCCUGCAGGUCGACUCUAGAAAACAUG” the binding signal (PUM1 PUF domain R5-GRG) was 3.07 log2 enrichment (interaction score).

For “GGCUAGAACUAGUGGAUCCCCCGGCGCCCGGCGGCUCGAGCCCGGGUAAGUGUAAUUAGUCUGCAUGCCGCCGGGCGCCAUGCCUGCAGGUCGACUCUAGAAAACAUG”, the binding signal (PUM1 PUF domain R3-GRT) was 1.63 log2 enrichment (interaction score), the binding signal (PUM1 PUF domain R3-WWV) was 2.73 log2 enrichment (interaction score) and the binding signal (PUM1 PUF domain R3-YWG) was 4.54 log2 enrichment (interaction score).

In the case of “GGCUAGAACUAGUGGAUCCCCCGGCGCCCGGCGGCUCGAGCCCGGGUAAGUGUAAAUCGUCUGCAUGCCGCCGGGCGCCAUGCCUGCAGGUCGACUCUAGAAAACAUG”, the binding signal (PUM1 PUF domain R1-KGM) was 2.83 log2 enrichment (interaction score) and the binding signal (PUM1 PUF domain R1-YPR) was 3.29 log2 enrichment (interaction score).

For “GGCUAGAACUAGUGGAUCCCCCGGCGCCCGGCGGCUCGAGCCCGGGUAAGUGUACAUAGUCUGCAUGCCGCCGGGCGCCAUGCCUGCAGGUCGACUCUAGAAAACAUG”, the binding signal (PUM1 PUF domain R4-DWR) was 6.69 log2 enrichment (interaction score).

With “GGCUAGAACUAGUGGAUCCCCCGGCGCCCGGCGGCUCGAGCCCGGGUAAGUUUAAAUAGUCUGCAUGCCGCCGGGCGCCAUGCCUGCAGGUCGACUCUAGAAAACAUG” the binding signal (PUM1 PUF domain R7-LSS) was 2.47 log2 enrichment (interaction score) and the binding signal (PUM1 PUF domain R7-RCG) was 2.43 log2 enrichment (interaction score).

“GGCUAGAACUAGUGGAUCCCCCGGCGCCCGGCGGCUCGAGCCCGGGUAAGUGUAAAUAGUCUGCAUGCCGCCGGGCGCCAUGCCUGCAGGUCGACUCUAGAAAACAUG” was tested, and the binding signal (PUM1 PUF domain R3-IRT) was 4.08 log2 enrichment (interaction score), the binding signal (PUM1 PUF domain R6-IYL) was 4.93 log2 enrichment (interaction score) and the binding signal (PUM1 PUF domain R3-GRT) was 2.82 log2 enrichment (interaction score). For the same sequence, the binding signal (PUM1 PUF domain R6-SYA) was 2.48 log2 enrichment (interaction score), the binding signal (PUM1 PUF domain R8-SWS) was 2.46 log2 enrichment (interaction score) and the binding signal (PUM1 PUF domain R5-GRG) was 3.08 log2 enrichment (interaction score). For the same sequence, the binding signal (PUM1 PUF domain R3-VRT) was 3.97 log2 enrichment (interaction score) and the binding signal (PUM1 PUF domain R3-YWG) was 4.94 log2 enrichment (interaction score).

“GGCUAGAACUAGUGGAUCCCCCGGCGCCCGGCGGCUCGAGCCCGGGUAAGUCUAAAUAGUCUGCAUGCCGCCGGGCGCCAUGCCUGCAGGUCGACUCUAGAAAACAUG” was tested, and the binding signal (PUM1 PUF domain R7-KYN) was 3.09 log2 enrichment (interaction score).

With “GGCUAGAACUAGUGGAUCCCCCGGCGCCCGGCGGCUCGAGCCCGGGUAAGUGUAUAUAGUCUGCAUGCCGCCGGGCGCCAUGCCUGCAGGUCGACUCUAGAAAACAUG” the binding signal (PUM1 PUF domain R4-DWR) was 5.3 log2 enrichment (interaction score).

With “GGCUAGAACUAGUGGAUCCCCCGGCGCCCGGCGGCUCGAGCCCGGGUAAGUGUAAAGAGUCUGCAUGCCGCCGGGCGCCAUGCCUGCAGGUCGACUCUAGAAAACAUG” the binding signal (PUM1 PUF domain R2-KRG) was 4.1 log2 enrichment (interaction score).

In the case of “GGCUAGAACUAGUGGAUCCCCCGGCGCCCGGCGGCUCGAGCCCGGGUAAGUGUCAAUAGUCUGCAUGCCGCCGGGCGCCAUGCCUGCAGGUCGACUCUAGAAAACAUG”, the binding signal (PUM1 PUF domain R5-GRG) was 0.84 log2 enrichment (interaction score).

“GGCUAGAACUAGUGGAUCCCCCGGCGCCCGGCGGCUCGAGCCCGGGUAAGUGUAAAUUGUCUGCAUGCCGCCGGGCGCCAUGCCUGCAGGUCGACUCUAGAAAACAUG” was tested, and the binding signal (PUM1 PUF domain R1-KGM) was 0.32 log2 enrichment (interaction score) and the binding signal (PUM1 PUF domain R1-YPR) was 5.44 log2 enrichment (interaction score).

For “GGCUAGAACUAGUGGAUCCCCCGGCGCCCGGCGGCUCGAGCCCGGGUAAGUGUUAAUAGUCUGCAUGCCGCCGGGCGCCAUGCCUGCAGGUCGACUCUAGAAAACAUG”, the binding signal (PUM1 PUF domain R5-LHP) was 3.09 log2 enrichment (interaction score), the binding signal (PUM1 PUF domain R5-DGA) was 2.6 log2 enrichment (interaction score) and the binding signal (PUM1 PUF domain R5-GRG) was 3.72 log2 enrichment (interaction score).

With “GGCUAGAACUAGUGGAUCCCCCGGCGCCCGGCGGCUCGAGCCCGGGUAAGUGUAAGUAGUCUGCAUGCCGCCGGGCGCCAUGCCUGCAGGUCGACUCUAGAAAACAUG” the binding signal (PUM1 PUF domain R3-FCE) was 3.54 log2 enrichment (interaction score), the binding signal (PUM1 PUF domain R3-GRT) was 1.58 log2 enrichment (interaction score) and the binding signal (PUM1 PUF domain R3-WWV) was 4.18 log2 enrichment (interaction score). For the same sequence, the binding signal (PUM1 PUF domain R3-YWG) was 6.77 log2 enrichment (interaction score) and the binding signal (PUM1 PUF domain R3-LFM) was 5.47 log2 enrichment (interaction score).

For “GGCUAGAACUAGUGGAUCCCCCGGCGCCCGGCGGCUCGAGCCCGGGUAAGCGUAAAUAGUCUGCAUGCCGCCGGGCGCCAUGCCUGCAGGUCGACUCUAGAAAACAUG”, the binding signal (PUM1 PUF domain R8-SWS) was 2.67 log2 enrichment (interaction score).
